Compound activity as filed in PubChem.
An excerpt weighted towards active compounds, which were near 7.4% of everything screened.
Rab9 promoter act: qHTS Assay for Rab9 Promoter Activators | Huh7 Rab9 promoter-luciferase reporter, luminescence, 24 h | Potency, µM (top dose mostly 9.22 µM), for inactives: at the highest dose activation, negative = inhibition, most hits filed as activators | AID 485297, 2010 | 320,000 compounds, 2.8% hits; also: % of control where 0% means no effect; nearly all actives have a fitted effect of over 60% in size
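Huh7 reporter line, Rab9 promoter upstream of luciferase. Compound exposure 24 h at 37 °C in reduced-serum medium with 10% FBS. Read-out: luminescence.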
SMN2 splice enh: qHTS Assay for Enhancers of SMN2 Splice Variant Expression; 210,000 compounds, 2.8% hits; Potency, µM (titrated, usually from 46.1 µM), for inactives: at the top dose activity change, positive = activation, hits mostly activators; HEK293 SMN2-luciferase splicing reporter, luminescence, 30-36 h; AID 1458, 2008; also: % of control where 0% means no effect; nearly all actives have a fitted effect of over 55% in size
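qHTS luciferase splicing reporter: luminescence rises when SMN2 exon 7 is included in transfected HEK293 cells. Compound exposure lasted 30-36 h at 37C, with 4.5 mM final sodium butyrate as control, followed by a ONE-Glo read.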
ELG1 genotoxic: qHTS screen for small molecules that induce genotoxicity in human embryonic kidney (HEK293T) cells expressing luciferase-tagged ELG1; Potency, µM (top dose mostly 46 µM), for the others: top-dose activity change, positive = activation, most hits filed as activators; 330,000 compounds, 1.3% hits; HEK293T ELG1-luciferase reporter, luminescence, 16 h; also: % of control where 0% means no effect; nearly all actives have a fitted effect of over 60% in size
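Reporter readout depends on ELG1 protein level, which increases with genetic stress. After 16 hr compound exposure at 37 °C, luciferase activity was quantified using ONE-Glo.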
NPC1 prom act: qHTS Assay for NPC1 Promoter Activators. Huh7 NPC1 promoter luciferase reporter, 24 h. Potency, µM (doses to about 9.22 µM), for the others: at the highest dose activation, hits mostly activators. 320,000 compounds, 2.4% hits; also: % of control where 0% means no effect; nearly all actives have a fitted effect of over 60% in size
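Luminescence from an NPC1 promoter-driven luciferase reporter in stably transfected Huh7 cells was measured after 24 h compound treatment at 37 °C, followed by 10 min ambient incubation with luciferase detection reagent.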
FLuc counter: qHTS profiling assay for firefly luciferase inhibitor/activator using purifed enzyme and Km concentrations of substrates (counterscreen for miR-21 project) | Luciferin 4-monooxygenase (Photinus pyralis), P08659 | purified FLuc, Km substrates, luminescence inhibition | Potency, µM (highest dose often 57.5 µM), inactives show at the top dose activity change, negative = inhibition, hits mostly inhibitors | 360,000 compounds, 6.9% hits | AID 588342, 2011;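 also: plate controls were vehicle for no effect and reference inhibitor for full effect; nearly all actives have a fitted effect of over 55% in size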
Target sequence (P08659 whole entry, looked up): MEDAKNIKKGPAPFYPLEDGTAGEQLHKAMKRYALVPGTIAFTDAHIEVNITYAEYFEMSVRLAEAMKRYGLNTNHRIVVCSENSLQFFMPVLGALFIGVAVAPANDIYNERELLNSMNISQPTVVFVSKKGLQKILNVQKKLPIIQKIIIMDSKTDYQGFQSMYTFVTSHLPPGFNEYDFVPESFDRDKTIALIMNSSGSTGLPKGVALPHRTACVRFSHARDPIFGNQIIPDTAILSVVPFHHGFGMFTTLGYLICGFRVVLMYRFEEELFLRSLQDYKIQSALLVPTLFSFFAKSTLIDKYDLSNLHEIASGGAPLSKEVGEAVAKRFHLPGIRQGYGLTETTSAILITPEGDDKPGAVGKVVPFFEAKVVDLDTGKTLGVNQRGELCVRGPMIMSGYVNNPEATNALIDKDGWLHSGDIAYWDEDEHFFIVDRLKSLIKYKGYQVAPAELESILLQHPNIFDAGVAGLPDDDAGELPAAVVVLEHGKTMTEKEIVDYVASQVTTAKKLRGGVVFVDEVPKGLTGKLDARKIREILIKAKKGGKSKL
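Purified P. pyralis luciferase (10nM final) with 10uM D-luciferin and 10uM ATP (Km levels) in 50mM Tris acetate pH 7.5, 10mM Mg acetate, 0.01% Tween-20, 0.05% BSA; qHTS 6-point titration, ~60 µM downward; luminescence read.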
p53 reactivator: qHTS assay for re-activators of p53 using a Luc reporter; Potency, µM (highest dose often 92.2 µM), for the others: top-dose activity change, positive = activation, usual class: activators; H1299 p53-A138V BP100-luciferase reporter, luminescence, 24 h; 320,000 compounds, 0.063% hits; also: % of control where 0% means no effect; nearly all actives have a fitted effect of over 45% in size
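H1299 (p53-null), stable ts p53-A138V + BP100-Luc; 1000 cells/well, Opti-MEM/10% FBS; cpd 4 pt, 1:5; 24 h, 37 deg C, 5% CO2; detection reagent 10 min RT; luminescence.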
* marks the source's active call; other numbers are inactive results; ? = inconclusive; / = not tested or not shown; [ ] = dose if it differs, or a comment. Calls follow the shape of the dose curve; as a rule, active = well fitted curve in the direction sought with a large enough effect; inconclusive = small, poorly fitted or top-dose-only effect, or another doubt; inactive = no such curve, though single readings can be large; an effect the other way counts as inactive or inconclusive. Potency is read from the fitted curve at half-maximal effect.

SMILES	Rab9 promoter act	SMN2 splice enh	ELG1 genotoxic	NPC1 prom act	FLuc counter	p53 reactivator
CCOC(=O)CNC(=O)CSc1cc(C)nc2ccc(OC)cc12	3.2µM*	/	?	4µM*	6.7µM*	14%
CCn1c(C)nnc1SCC(=O)Nc1nccs1	3%	/	1%	-5%	0%	7%
COC(=O)c1cccc(CSc2nc3ccccc3[nH]2)c1	?	3.2µM*	?	2.5µM*	7.6µM*	?
CCOC(=O)C1=C(c2ccccc2)NC(=S)NC1c1cccc([N+](=O)[O-])c1 (stereo not given)	-3%	/	-1%	1%	-2%	2%
Cc1ccc(NC(=O)N2CCc3ccccc3C2)cc1C	3.2µM*	/	?	2.8µM*	8.5µM*	20%
COc1ccc(OC)c(CNC(=O)C2COc3ccccc3C2)c1 (stereo not given)	/	/	/	/	0%	/
Cc1cc(C(=O)CSc2nnc(Cc3ccccc3)o2)c(C)n1Cc1ccc2c(c1)OCO2	-6%	-49%	-6%	-6%	-22%	-5%
NCCCC[C@@H](C(=O)NCCCCCCCCCCC(=O)N1CCNCC1)n1cc(CCCC(=O)O)nn1	-6%	/	2%	9%	-3%	8%
O=C1NN(c2ccccc2)C(=O)/C1=C\c1cccc(OC(=O)c2cccs2)c1	2%	0%	19%	-3%	?	0%
CC(Oc1ccc(Br)cc1)C(=O)Nc1cc(Cl)ccc1N1CCN(C)CC1 (stereo not given)	0%	/	-3%	-2%	-23%	-5%
COc1ccc(/C=c2\s/c(=C\C(=O)C(C)(C)C)[nH]c2=O)cc1O	-3%	/	-9%	-1%	24µM*	-1%
CC(C)(C)c1ccc(OC(=O)c2ccc3snnc3c2)cc1	-5%	-10%	0%	-2%	?	-8%
O=C(Nc1ccc(Oc2ccccc2)cc1)c1ccc(F)c(S(=O)(=O)N2CCN(c3cccc(Cl)c3)CC2)c1	/	/	/	/	-11%	/
CCCCC(=O)Nc1cc(-c2cn3cccnc3n2)ccc1C	/	/	/	/	-5%	/
Cc1ccccc1Nc1c(-c2ccc(N3CCOCC3)cc2)nc2cccc(C)n12	/	18%	/	/	1.3µM*	/
NC(=O)CSc1nnc(-c2ccc3c(c2)OCO3)o1	2.5µM*	13µM*	?	2.8µM*	15µM*	2%
O=C(CNC(=O)c1cccs1)c1ccc(Cl)cc1	0.5µM*	/	?	1.1µM*	6µM*	?
CC(C)(C)C1CCC2(CC1)CCN(CCCN1CCOCC1)CC2	/	-6%[9.22 µM]	/	/	/	/
Cc1ccc(NC(=O)CCCC2CCCCC2)c(O)c1	?	/	?	?	8.5µM*	28%
Cc1ccc(-c2cc(C(=O)O)c3ccccc3n2)c(C)c1	0%	/	7%	17%	7.6µM*	6%
Cn1cnnc1SCC(=O)c1ccc2c(c1)CCCC2	23%	5%	?	14%	19µM*	?
CN(C)c1ccc(-c2ccc3c(=O)c4ccccc4n(C)c3c2)cn1	2.2µM*	/	16µM*	2.5µM*	4.8µM*	/
CC1CC(C)CN(C(=S)SCc2nc(N)nc(Nc3ccccc3)n2)C1 (stereo not given)	-5%	/	-3%	1%	-6%	1%
O=C(c1ccc(Cl)cc1)N1CCCCC(Sc2nnc(-c3ccc4c(c3)OCO4)o2)C1=O (stereo not given)	?	-87%	?	?	1.9µM*	-8%
CCOc1cc(/C=N/O)ccc1OCc1ccc([N+](=O)[O-])cc1	-2%	-27%	6%	0%	?	3%
Cc1ccc(C(=O)Nc2ccc(Oc3cccc(C(F)(F)F)c3)nc2)cc1	-32%	/	-2%	-13%	3%	-2%
